For 40 molecules, growth results are on record in PubChem BioAssay (NCI).

SMILES strings stand for the structures. Compounds without any hit were thinned out: in the full panel of roughly 83,000, 20% have a hit.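 The endpoint reported here, percent growth, reads 100 for growth as untreated, 0 for no net growth and -100 for all cells dead.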 The source made the active and inactive calls.

For the assay, the system named is U251 CNS. Put plainly: NCI-60 one-dose screen, 48 h (100 = growth as untreated, 0 = no growth, -100 = all killed). The note with it: 10 µM unless noted. On the procedure:
Growth inhibition of the U251 human tumor cell line is measured as a screen for anti-cancer activity. Cells are grown in 96 well plates and exposed to the test compound for 48 hours. Compounds are tested at a single concentration, which is 10^-5 M for most compounds. The reported endpoint is percent growth (GI% or GIPRCNT), where numbers from 0 - 100% represent growth inhibition, and numbers from -100% - 0 represent cell death. For example, a value of 40 represents 60% growth inhibition. A value of 0 means no net growth occurred over the course of the experiment. A value of -40 indicates 40% of cells at the beginning of the experiment died by the end of the experiment. A value of -100 means all cells are dead at the end of the experiment.
NCI-60 Human Tumor Cell Lines Screen was performed using the standard one-dose NCI protocol, which is described in more detail at https://dtp.cancer.gov/discovery_development/nci-60/default.htm.
Compounds with GIPRCNT values below 10 were considered active. Activity score was based on GIPRCNT using the following formula: […]
Score is 0 for GIPRCNT values of 100 or above, 50 for GIPRCNT values of 0, and 100 for GIPRCNT values of -100.
As to `O=C(O)c1c(Cl)n(Cc2ccc(O)cc2)c2ccc(O)cc12`, the growth is 106% (inactive).
For `Cc1cc(NC(=O)NCc2ccc(N3C(N)=NC(N)=NC3(C)C)cc2)ccc1S(=O)(=O)F` the value was 32.7% (inactive).
For `COC(=O)CCC1=C(C)c2cc3[n-]c(cc4nc(cc5[n-]c(cc1n2)c(CCC(=O)OC)c5C)C=C4C)cc3C.[Cd+2]` the value was 61% (inactive); for `COC(=O)[C@@H](C)C[C@H](Cc1ccccc1)NC(=O)c1csc([C@@H](C[C@H](C(C)C)N(C)C(=O)[C@@H](NC(=O)[C@H]2CCCN2C)C2CC2)OC(C)=O)n1`, 8.67% (active).
Take `c1ccc(COc2ccc3[nH]cc(CCN(Cc4ccccc4)Cc4ccccc4)c3c2)cc1`: the growth was 81.6% (inactive).
For `CC[C@H](C)[C@H](NC(=O)[C@H]1CCCCN1C)C(=O)N(C)[C@H](CC(=O)c1nc(C(=O)N[C@@H](Cc2ccccc2)C[C@H](C)C(=O)O)cs1)C(C)C` the value was 45.9% (inactive); for `C[C@@H]1O[C@@H](O[C@H]2C[C@@H](O)[C@]3(CO)C4C(CC[C@]3(O)C2)[C@@]2(O)CC[C@H](C3=CC(=O)OC3)[C@@]2(C)C[C@H]4O)[C@H](O)[C@H](O)[C@H]1O` (stereo not given in full), -97.3% (active); for `Clc1cc(N2CC2)nc(N2CC2)n1`, 67.9% (inactive).
For `CC(=O)O[C@H]1C(=O)[C@@]2(C)[C@H]([C@H](OC(=O)c3ccccc3)[C@]3(O)C[C@H](OC(=O)[C@H](OC(=O)OC[C@H]4COC(C)(C)O4)[C@@H](NC(=O)c4ccccc4)c4ccccc4)C(C)=C1C3(C)C)[C@]1(OC(C)=O)CO[C@@H]1C[C@@H]2O` the value was 15.9% (inactive); for `Cc1ccc2c(C(C[N+](=O)[O-])c3cccs3)c(-c3ccccc3)[nH]c2c1` (stereo not given), 21% (inactive); for `COc1cc(C=C2c3ccccc3C(=O)c3ccccc32)ccc1OCCCCOc1cc2c(cc1OC)C(=O)N1CCCC1C=N2` (stereo not given), -100% (active).
For `COc1cc2c(cc1OCCCn1c(-c3ccccn3)nc3ccccc31)N=C[C@@H]1CCCN1C2=O` the value was -44% (active); for `c1cnc2[nH]cc(-c3csc(-c4cn(CCCCN5CCOCC5)c5ccccc45)n3)c2c1`, 20% (inactive); for `Nc1ccc(-c2nc3cc(F)ccc3[se]2)cc1F`, 87.2% (inactive).
With `C[C@@H]1C[C@@]2(C)[C@@H](CC[C@@H]3[C@@H]2CC[C@]2(C)C(=O)CC[C@@H]32)CC1=O`, the growth was 101% (inactive).
For `CC(=O)OC1CCC2(C)C(CCC3C2CC(=O)C2(C)C3CC(Sc3ccc(N(CCCl)CCCl)cc3)C2C(C)=O)C1` (stereo not given) the value was 68.1% (inactive); for `CCOC(=O)[C@@H](C)C[C@H](Cc1ccccc1)NC(=O)c1csc([C@@H](C[C@H](C(C)C)N(C)C(=O)CNC(=O)[C@H]2CCCCN2C)OC(C)=O)n1`, 18.7% (inactive).
For `Cc1cccc(N2CCN(C(C)C#N)CC2)c1` (stereo not given) the value was 103% (inactive); for `CC12CC=CCC1CCC1C2CCC2(C)C(c3ccc(=O)oc3)CCC12O` (stereo not given), -73.3% (active).
For `C[C@@]12CC=C3c4nc(Nc5cccc(O)c5)sc4CC[C@]3(C)[C@H]1CC[C@]1(C)C(=O)CC[C@@H]21` the value was 18.8% (inactive); for `COC(=O)C12CC(NC(=O)c3csc([C@@H](C[C@H](C(C)C)N(C)C(=O)[C@@H](NC(=O)[C@H]4CCCCN4C)C(C)C)OC(C)=O)n3)(C1)C2`, 20.7% (inactive).
`Clc1cccc(Cl)c1Cl`: the growth is 98.4% (inactive).
For `O=P(N1CC1)(N1CC1)N1CCc2ccccc21` the value was 95.5% (inactive).
For `CCCCCCCC[n+]1ccc2ccccc2c1` the value was 66% (inactive); for `N#C[Se]CCN1C(=O)c2ccccc2C1=O`, 27.4% (inactive); for `COC(=O)CC12CC(NC(=O)c3csc([C@@H](C[C@H](C(C)C)N(C)C(=O)[C@@H](NC(=O)[C@H]4CCCCN4C)C(C)C)OC(C)=O)n3)(C1)C2`, 17.3% (inactive).
For `CC1(C)[C@H](O)[C@H](F)C[C@@]2(C)Oc3ccc(C(=O)Nc4ccc5c(c4)NC(=O)C54CCN(CCCCC#N)CC4)cc3C[C@H]12` the value was 10.6% (inactive).
`O=[N+]([O-])c1cc([N+](=O)[O-])c(Cl)cc1Cl`: the growth was -71.3% (active).
`N/C(=N/N=C/c1ccncc1)N[N+](=O)[O-]`: the growth was 97.4% (inactive).
For `CC1=C(CCCOC(=O)[C@H](N)CC(C)C)C2=C(C)C3(CC3)[C@@](C)(O)C(=O)C2=C1` the value was 35.9% (inactive); for `Cc1cc(N(CCCl)CCCl)ccc1C=Nc1ccc(-c2csc(Cc3ccccc3)n2)cc1`, 62.7% (inactive).
For `COC1=CC(=O)O[C@@H](/C=C/c2ccc3c(c2)OCO3)C1` the value was 97.9% (inactive).
As for `C#Cc1ccc2c(c1)C(c1ccccc1)=NCC(=O)N2C`, the growth was 36.9% (inactive).
For `CC(C)CCC1(CCCl)C(=O)NC(=O)NC1=O` the value was 94.4% (inactive); for `C#C[C@]1(OC(=O)CCCCCC)CC[C@H]2[C@@H]3CCC4=CC(=O)CC[C@@H]4[C@H]3CC[C@@]21C`, 50.9% (inactive); for `C/C(=C\c1ccn(-c2ccc(N)cc2C(F)(F)F)n1)[C@@H]1C[C@@H]2O[C@]2(C)CCC[C@H](C)[C@H](O)[C@@H](C)C(=O)C(C)(C)[C@@H](O)CC(=O)O1`, 13.3% (inactive).
For `CC1=C(CCCOC(=O)CN)C2=C(C)C3(CC3)[C@@](C)(O)C(=O)C2=C1` the value was 82.3% (inactive); for `COc1ccc(C2=N[C@@H](Cc3ccccc3)C(=O)Nc3ccsc32)cc1`, 42.7% (inactive).
For `COP(=O)(OC)C(O)c1ccc(Cl)cc1` (stereo not given) the value was 104% (inactive); for `COc1cc2c(cc1OCc1ccccc1)C(CC(C)C)=[N+](C)CC2`, 49.1% (inactive).
